Measurements: ChEMBL document CHEMBL3433997, “St. Jude Leishmania screening dataset” (2016)

Tests used:
Format in all cases: functional
[1] = target: Solute carrier family 2, facilitated glucose transporter member 1 (Homo sapiens) (UniProt P11166); experiment: ST_JUDE_LEISH: Cytotoxicity at 2uM final concentration against transgenic Leishmania Mexicana promastigotes LmGLUT1 that are glucose transport deficient and complemented with the human glucose transporter GLUT1. Activity is measured by DNA content using SYBR green in vitro
[2] = target: Hexose transporter 1 (Plasmodium falciparum) (UniProt O97467); experiment: ST_JUDE_LEISH: Cytotoxicity at 2uM final concentration against transgenic Leishmania Mexicana promastigotes LmPfHT that are glucose transport deficient and complemented with the Plasmodium falciparum hexose transporter. Activity is measured by DNA content using SYBR green in vitro
[3] = target: Glucose transporter (Leishmania mexicana) (UniProt O61059); experiment: ST_JUDE_LEISH: Cytotoxicity at 2uM final concentration against transgenic Leishmania Mexicana promastigotes LmGT2 that are glucose transport deficient and complemented with the L. Mexicana glucose transporter 2. Activity is measured by DNA content using SYBR green in vitro

Solute carrier family 2, facilitated glucose transporter member 1 (Homo sapiens), sequence (P11166 whole entry): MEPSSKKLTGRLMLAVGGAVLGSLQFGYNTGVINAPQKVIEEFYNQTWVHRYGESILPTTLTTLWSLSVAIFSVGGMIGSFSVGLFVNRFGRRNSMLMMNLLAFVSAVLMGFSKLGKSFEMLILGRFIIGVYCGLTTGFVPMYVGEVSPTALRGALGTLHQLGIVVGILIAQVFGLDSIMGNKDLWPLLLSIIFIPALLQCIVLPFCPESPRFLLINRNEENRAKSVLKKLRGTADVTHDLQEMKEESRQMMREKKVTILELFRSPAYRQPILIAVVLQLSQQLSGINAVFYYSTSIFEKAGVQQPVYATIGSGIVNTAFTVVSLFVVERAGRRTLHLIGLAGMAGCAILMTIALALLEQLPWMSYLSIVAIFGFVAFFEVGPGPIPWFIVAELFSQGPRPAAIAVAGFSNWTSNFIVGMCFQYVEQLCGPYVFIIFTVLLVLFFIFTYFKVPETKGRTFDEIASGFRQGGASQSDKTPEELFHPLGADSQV

COc1cc(NC(=O)c2sc(-c3ccc(Cl)cc3)cc2NC(=O)c2cccnc2)ccc1OCCN1CCCC1
inhibition [1]: 4.28% | inhibition [2]: 4.76% | inhibition [3]: 6.19%

CCCc1cc(NC2CCN(C)CC2)nc(Nc2ccc(C)cc2)n1
inhibition [1]: 5.35% | inhibition [2]: 3.28% | inhibition [3]: 2.46%

COc1ccc2nccc([C@@H](O)CN3CCC(NCc4nc5c(F)cccc5[nH]4)CC3)c2c1
inhibition [1]: 1.46% | inhibition [2]: 0.84% | inhibition [3]: -0.41%

N=C(N)Nc1ccc(OCCCCCOc2ccc(NC(=N)N)cc2Br)c(Br)c1
inhibition [1]: 4.63% | inhibition [2]: 1.79% | inhibition [3]: 0.79%

COc1ccccc1C1CCN(C2CCC(NC(=O)/C=C/c3cc(F)cc(C(F)(F)F)c3)CC2)CC1 (stereo unspecified)
inhibition [1]: -0.82% | inhibition [2]: 0.7% | inhibition [3]: 1.96%

Cc1cc(O)c(CN2CCN(Cc3cccs3)CC2)cc1C(C)C
inhibition [1]: -0.44% | inhibition [2]: 0.02% | inhibition [3]: 2.94%

O=C(Nc1ccc(Cl)cc1F)NC1CCN(CCCCCNC(=O)C2CC2c2ccc(Cl)c(Cl)c2)CC1 (stereo unspecified)
inhibition [1]: 1.08% | inhibition [2]: 0.8% | inhibition [3]: 3.62%

COc1ccc2ncc(F)c(CCN3CC(O)C(CNCc4ccc5c(n4)NC(=O)CS5)C3)c2c1 (stereo unspecified)
inhibition [1]: 1.08% | inhibition [2]: 1.93% | inhibition [3]: 2.84%

CC(C)NCc1cccc(-c2ccc(-c3nc4cc(C(F)(F)F)ccc4[nH]3)cc2)c1
inhibition [1]: 7.38% | inhibition [2]: 6.19% | inhibition [3]: 6.87%

CC1CCC(NCc2c(O)ccc3ccccc23)CC1 (stereo unspecified)
inhibition [1]: 2.01% | inhibition [2]: 1.89% | inhibition [3]: 2.46%

O=C(NC(Cc1ccccc1)C(=O)O)c1cc(=O)c2ccccc2o1 (stereo unspecified)
inhibition [1]: 0.32% | inhibition [2]: 1.17% | inhibition [3]: 0.99%

Cc1cc(C)cc(-n2c(C)cc(/C=C3\SC(=Nc4ccc(Cl)cc4)NC3=O)c2C)c1
inhibition [1]: 5.26% | inhibition [2]: 7.1% | inhibition [3]: 1.22%
